Screening results (PubChem)
HTT cytoprotect – protects HTT-Q103 PC12 cells, measured by ATP. PC12 HTT-Q103 induced, cytoprotection, ATP luminescence, 40 h. Potency, µM (titrated, usually from 56.4 µM), for inactives: cytoprotection (ATP increase), actives largely listed as activators. 230,000 compounds, 0.14% hits; also: potency is read from the fitted curve at half-maximal effect; % of control where 0% means no effect; nearly all actives have a fitted effect of over 45% in size
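Readout: ATPlite luminescence (ATP level). Model: stable PC12, inducible Htt exon1 Q103-GFP. Inducer: tebufenozide, 100 nM final. Compounds: dose series. No G418 in medium.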
Coupling enz – counter-screen for Giardia aldolase inhibitors: coupling enzyme system; coupling enzyme system counterscreen, AmpLite Red fluorescence; activity change, negative = inhibition, % at 58.2 µM, hits read low; 290,000 compounds, 0.67% hits; AID 2472; in the data active = activity change below about -30%; also: % is scaled to controls: 0 for no effect and ±100 for the full control effect
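Final compound at 57.5 uM, incubated 10 min at RT with coupling enzyme reagent (glyceraldehyde-3-phosphate), then 20 min with substrate and AmpLite Red detection. Fluorescence read at 525/598 nm; tests interference with the coupling assay, not aldolase inhibition.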
HTT aggregate – reduces HttQ103-GFP aggregates in PC12 cells. PC12 HttQ103-GFP aggregates, Acumen cytometry, 40 h. Potency, µM (titrated, usually from 46.1 µM), for inactives: top-dose activity change, negative = inhibition, actives largely listed as inhibitors. 220,000 compounds, 1.1% hits. AID 1688; also: potency is read from the fitted curve at half-maximal effect; % is scaled to controls: 0 for no effect and ±100 for the full control effect; nearly all actives have a fitted effect of over 60% in size
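Compounds (qHTS titration) were added to PC12 cells expressing an ecdysone-driven HTT exon 1 Q103–GFP fusion after induction with 100 nM tebufenozide. Aggregate formation was measured as GFP objects in cell lysates.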
KDM4E inh – blocks human JMJD2E demethylase activity | AID 2147 | JMJD2E catalytic domain, FDH-coupled NADH fluorescence (FDH is formaldehyde dehydrogenase) | B2RXH2 | 230,000 compounds, 1.6% hits | Potency, µM (titrated, usually from 57.1 µM), for inactives: at the highest dose activity change, negative = inhibition, actives largely listed as inhibitors; active = well fitted inhibition curve with a large enough effect, not every such curve was filed as active; inconclusive = small, poorly fitted or top-dose-only effect, or another doubt; inactive = no such curve, though single readings can be large or run the other way;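 also: potency is read from the fitted curve at half-maximal effect; 0% = wells with enzyme and -100% = buffer wells without enzyme; nearly all actives have a fitted effect of over 50% in size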
Target sequence (B2RXH2 1-337 limits assumed): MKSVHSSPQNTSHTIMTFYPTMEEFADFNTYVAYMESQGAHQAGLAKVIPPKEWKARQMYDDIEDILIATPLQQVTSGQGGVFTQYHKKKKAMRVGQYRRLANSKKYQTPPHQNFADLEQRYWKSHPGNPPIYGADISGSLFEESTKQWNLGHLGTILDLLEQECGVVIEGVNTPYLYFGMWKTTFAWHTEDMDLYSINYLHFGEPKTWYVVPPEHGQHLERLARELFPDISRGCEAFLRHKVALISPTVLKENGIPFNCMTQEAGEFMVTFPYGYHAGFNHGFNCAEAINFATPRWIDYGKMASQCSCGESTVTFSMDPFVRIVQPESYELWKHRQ
TR SRC2 fluor cs – alters Texas Red total fluorescence, flagging assay interference; 280,000 compounds, 0.29% hits; Potency, µM (top dose mostly 106 µM), for inactives: top-dose fluorescence change, negative = quenching; TRb/SRC2 Texas Red total fluorescence interference; active = well fitted curve in either direction with a large enough effect; inconclusive = small, poorly fitted or top-dose-only effect; also: potency is read from the fitted curve at half-maximal effect; % is scaled to controls: 0 for no effect and ±100 for the full control effect
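Flags fluorescent or light-absorbing compounds by total fluorescence, S + 2P, at 555 nm excitation and 632 nm emission. Mixture: 20 nM Texas Red SRC2 peptide, 0.6 uM human TRb LBD, 1 uM T3, 5% DMSO; compound exposure 5 h at ambient temperature.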
TRb SRC2 PPI – disrupts binding of human TR beta to SRC2 | P10828 | TRbeta-SRC2 peptide binding, fluorescence polarization; receptor liganded with 1 µM T3 | Potency, µM (highest dose often 106 µM), inactives show at the top dose activity change, negative = inhibition, actives largely listed as inhibitors | 280,000 compounds, 0.065% hits | AID 1469;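 also: potency is read from the fitted curve at half-maximal effect; plate controls were bound peptide for no effect and peptide without receptor for full effect; nearly all actives have a fitted effect of over 50% in size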
Target sequence (P10828 whole entry, looked up): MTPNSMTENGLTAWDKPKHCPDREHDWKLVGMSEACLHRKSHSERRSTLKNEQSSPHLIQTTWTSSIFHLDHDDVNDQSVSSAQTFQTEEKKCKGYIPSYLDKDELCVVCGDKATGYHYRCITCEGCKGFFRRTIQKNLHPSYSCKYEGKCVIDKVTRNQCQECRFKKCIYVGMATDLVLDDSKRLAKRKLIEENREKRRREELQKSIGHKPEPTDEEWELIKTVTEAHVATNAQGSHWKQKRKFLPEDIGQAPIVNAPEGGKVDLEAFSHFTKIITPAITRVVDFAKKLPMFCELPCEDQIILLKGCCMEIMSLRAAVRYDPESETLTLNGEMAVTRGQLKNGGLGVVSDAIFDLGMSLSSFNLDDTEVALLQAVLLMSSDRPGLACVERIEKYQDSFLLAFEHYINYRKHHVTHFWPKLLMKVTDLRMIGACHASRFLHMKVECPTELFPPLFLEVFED
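Fluorescence polarization of 20 nM Texas Red SRC2 peptide with 0.6 uM human TRb ligand-binding domain, in Tris buffer with 1uM T3 and 5% DMSO. Incubated 5 hr ambient; normalized to unbound and bound controls.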
* marks the source's active call; other numbers are inactive results; ? = inconclusive; · = no result given; [ ] = dose if it differs, or a comment. Sampled rows, rich in hits. Any-hit rate of the full collection: about 2%. Unless noted, calls follow the shape of the dose curve; as a rule, active = well fitted curve in the direction sought with a large enough effect; inconclusive = small, poorly fitted or top-dose-only effect, or another doubt; inactive = no such curve, though single readings can be large; an effect the other way counts as inactive or inconclusive.

SMILES | HTT cytoprotect | Coupling enz | HTT aggregate | KDM4E inh | TR SRC2 fluor cs | TRb SRC2 PPI
N#C/C(=C\c1ccccc1)c1nc(-c2cc3c(ccc4ccccc43)oc2=O)cs1 | · | · | · | · | 0.28µM*[quencher] | -29%[53 µM]
CC(C)(C)c1ccc(S(=O)(=O)NCCc2ccncc2)cc1 | -18% | 4 | 22µM* | -1% | -2% | -2%
COc1ccc(NC(=O)N2CCCC3(CCNCC3)C2)cc1 | 1.6µM* | 0 | · | · | · | ·
Oc1ccc(/C=N/N=C(c2ccccc2)c2ccccc2)c(O)c1O | 11%[10 µM] | -17 | ? | 14µM* | -13% | 2%
Cc1ccc(-c2noc(CCCC(=O)NC3CCCC3)n2)cc1 | · | -4 | · | · | · | ·
O=C1C2C3C=CC(CC3)C2C(=O)N1/N=C/c1ccc(O)cc1 (centres undefined) | -56% | 1 | 0% | -1% | -3% | -4%
CC(=O)[C@@]1(O)Cc2c(O)c3c(c(O)c2[C@H](O[C@H]2C[C@H](N)[C@H](O)[C@H](C)O2)C1)C(=O)c1ccccc1C3=O | -76%[1.9 µM] | · | · | · | · | ·
CCn1c(C)nc2cc(C(N)=O)ccc21 | 3%[10 µM] | 4 | 6%[9.22 µM] | -6% | -8% | -1%
CCc1cc(=O)oc2cc(C)c(CN3CCCC3)c(O)c12 | 3% | -2 | 13% | 25µM* | ? | ?
CCCCn1c(NS(=O)(=O)c2ccc(C)cc2)c(S(=O)(=O)c2ccccc2)c2nc3ccccc3nc21 | -13%[10 µM] | -53* | 10% | ? | -1% | ?
CCc1cccc(C)c1NS(=O)(=O)c1c(C(=O)N2CCC(C)CC2)c(C)n(C)c1C | · | · | · | · | -2% | 8%
CNC(=O)COC(=O)c1cc(-c2ccco2)nc2ccccc12 | -9%[10 µM] | -4 | 3%[9.22 µM] | ? | -11% | -1%
CCC(=O)NC(c1cccs1)c1cc([N+](=O)[O-])c2cccnc2c1O (centres undefined) | -89%[10 µM] | -24 | ? | ? | 2% | -3%
Cc1ccccc1CNC(=O)C1CCCCN1S(=O)(=O)c1ccc(F)cc1 (centres undefined) | · | · | · | · | -2% | 14%
CC1(C)Cc2c(sc3c2c(=N)n(Cc2ccco2)c(=O)n3Cc2ccc(Cl)cc2)CO1 | -24% | -3 | 18µM* | -1% | 0% | 1%
CCn1c(CN2CCCCC2)nc2cc(NC(=O)c3ccccc3[N+](=O)[O-])ccc21 | · | · | · | · | -6% | -4%
COc1ccccc1CNC(=O)Cc1csc2nc(-c3ccc(F)cc3)cn12 | · | · | · | · | -1% | 2%
CCN(CC)S(=O)(=O)c1cc(NC(=O)COC(=O)c2ccc(NC(=O)CC#N)cc2)ccc1C | -6% | 4 | -9% | 4µM* | -1% | 4%
CC(C)(CO)N=C1NS(=O)(=O)c2cc([N+](=O)[O-])ccc21 | · | -6 | 10µM* | 2% | 1% | -9%
CCN1C=C(Cc2ccc(F)cc2)C2=C(C1)C(c1ccc(F)cc1)C(C#N)=C(N)O2 (centres undefined) | 3% | -9 | 13% | ? | 18% | -26%
COc1cc(O)c(C(=O)c2ccccc2)cc1S(=O)(=O)O | ? | 8 | 5% | · | -2% | 1%
CN(CC(=O)NCc1ccccc1)S(=O)(=O)c1cnc[nH]1 | · | 0 | 0.63µM* | 4% | 3% | -8%
O=[N+]([O-])c1ccc(C[n+]2ccc(Cc3ccccc3)cc2)cc1 | -3% | -42* | 3% | ? | 0% | 6%
COc1ccc(OC)c(CNc2ncnc3c2nc2n3CCCC2)c1 | · | · | · | · | 3% | 3%
CCc1cccc(C)c1NC(=O)C1=C(C)C(=O)OC12CCC(C)CC2 (centres undefined) | · | · | · | · | -4% | -9%
SMILES | HTT cytoprotect | Coupling enz | HTT aggregate | KDM4E inh | TR SRC2 fluor cs | TRb SRC2 PPI
CC(C)NC(=O)c1cc2c(-c3ccc(Cl)cc3)nn(C)c2s1 | -26% | 3 | 23% | 8.9µM* | -2% | -1%
O=C(COC(=O)C1CC(O)CN1S(=O)(=O)c1ccc(Cl)cc1)c1ccccc1 (centres undefined) | 15%[10 µM] | 0 | -16% | 4% | 0.11µM*[quencher] | -15%
C(=C\c1ccccc1)/CN1CCN(c2ncnc3c2oc2ccccc23)CC1 | -189%[0.074 µM] | 0 | 6.3µM* | ? | -3% | -1%
Cc1oc(C)c2c(=O)ccc3c(c12)OC(N)=C(C#N)C3c1ccc(F)cc1 (centres undefined) | 11% | -43* | 6% | ? | 1% | 9%
N#C/C(=C\c1c[nH]c2ccccc12)C(=O)c1ccc(O)c(O)c1 | 9%[1.9 µM] | · | · | 2.2µM* | -15% | 7%
CN1CCN(C2=C(NS(=O)(=O)c3cccs3)C(=O)c3ccccc3C2=O)CC1 | 13%[10 µM] | -31* | 24%[9.22 µM] | -5% | -3% | 1%
COc1cccc(N2CCN(c3ncnc4c3cnn4-c3ccc(C)cc3C)CC2)c1 | -124% | -4 | 22µM* | ? | 0% | 0%
COc1cccc(-c2nn(-c3ccccc3)cc2C(=O)Nc2nccs2)c1 | -46% | -1 | ? | -7% | -5% | 3%
COc1ccc(-c2nn3c(-c4ccc(C)cc4)nnc3c3ccccc23)cc1 | · | · | · | · | -14% | 7%
NC(N)=N/N=C/c1cc([N+](=O)[O-])ccc1O | -3%[10 µM] | 4 | 4% | 3% | -6% | 2%
COc1ccc(Nc2ccccc2N)cc1 | -40% | 0 | 13µM* | 10µM* | ? | 1%
O=C(N/N=C/c1ccc(-c2ccccc2[N+](=O)[O-])o1)[C@H]1C[C@@H]1c1ccccc1 | · | -44* | ? | 11% | 2% | 1%
Cc1cccc(Nc2ncnc3ccc(Br)cc23)c1 | -2% | -5 | -44%[9.22 µM] | 6% | 1% | -5%
COn1c(C)c(C(C)=O)c2c3nonc3ccc21 | 6% | -47* | 35µM* | ? | -1% | -2%
COC(=O)Cn1c(=O)c2c(nc3n2CCN3c2cccc(C)c2)n(C)c1=O | · | · | · | · | 6% | 11%
Cc1cc(C)cc(NC(=O)CSc2nnc(COc3ccccc3Cl)o2)c1 | · | · | · | · | -1% | -2%
COc1ccc(N=c2scc(-c3ccc(S(=O)(=O)N4CCOCC4)cc3)n2CCCO)cc1 | 11%[10 µM] | -2 | 13µM* | -4% | -6% | -9%
CCCCC1=CC2=C(OC(C)=O)C(=O)C(C)(OC(=O)C3CCCC3)C(=O)C2=CO1 (centres undefined) | -62% | 0 | · | -24% | -1% | 8%
Cc1ccc(CN2CCSc3ccc(C(=O)N4CCN(c5ncccn5)CC4)cc32)cc1 | -61% | -3 | 16µM* | ? | -3% | 2%
O=C(Nc1ccc(Cl)c(Cl)c1)N1CCC(c2ccccc2)C1 (centres undefined) | · | · | · | · | -1% | 4%
COc1ccc(NC(=O)c2nnn(Cc3nc(-c4cc(OC)c(OC)c(OC)c4)oc3C)c2C)cc1Cl | · | · | · | · | 0.0089µM*[quencher] | -22%[53 µM]
N#CC1=C2SCN(c3ccc(F)cc3)CN2C(=O)CC1c1cccc(F)c1 (centres undefined) | -28% | -14 | 7% | 22µM* | -4% | 3%
O=C(N/N=C/c1ccc(N2CCOCC2)s1)c1ccccc1Br | -29% | -3 | -1% | -23% | -1% | -1%
Cc1ccc(C)c(-c2nn(CC(=O)Nc3cc(F)ccc3F)c(=O)c3c2CCCC3)c1 | · | · | · | · | -1% | -6%
CC1C[N+](=C2C=C(N3CCOCC3)CC(C)(C)C2)CC(C)O1 (centres undefined) | 2%[10 µM] | 2 | 23%[9.22 µM] | 25µM* | -2% | 4%
